Measured values taken from PubChem BioAssay.
Records with an inconclusive call do not appear. Calls of active or inactive are those of the source.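 The calls were made as follows, unless noted: active = inhibition above 54%, about 3 SD of non-fluorescent compounds; inactive = the rest.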

Legend:
[1] = yeast TOR pathway RPL19A-GFP modulators, primary screen, cell-based, S. cerevisiae, multiplex flow cytometry (AID 1862; in the data active = percent of DMSO control GFP below about 86%;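 also: lower values mimic rapamycin by blocking the RPL19A rise seen in DMSO cells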); settings: S. cerevisiae RPL19A-GFP strain, flow cytometry fluorescence, 3 h; at 10 µM; stronger effect = lower value
[2] = modulators of MEP2-GFP levels in yeast, primary screen, S. cerevisiae, multiplex flow cytometry (AID 1867;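 active = GFP response, as percent of the DMSO control, above the screen-wide mean plus 3 SD, about 139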;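 also: median GFP channel fluorescence of barcode-gated MEP2-GFP cells measured by flow cytometry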); settings: S. cerevisiae MEP2-GFP strain, 3 h, at 10 µM, stronger effect = higher value, 100% means same as DMSO wells
[3] = modulators of CIT2-GFP expression in yeast, primary screen, S. cerevisiae, GFP fusion, multiplex flow cytometry (AID 1870;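 active = percent response above a set limit, the screen-wide mean plus 3 SD, cut at about 130% in these data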;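 also: barcoded CIT2-GFP strain pooled with four other GFP strains with rapamycin as positive control; median GFP fluorescence per well over plate mean of DMSO wells so 100% = DMSO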); settings: 3 h, at 10 µM, stronger effect = higher value
[4] = modulators of LAP4-GFP expression in yeast, primary screen, S. cerevisiae, multiplex flow cytometry (AID 1873;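 active = GFP signal, as percent of the solvent control, above the screen mean plus 3 SD, about 149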); settings: 3 h, at 10 µM, stronger effect = higher value
[5] = modulators of AGP1-GFP expression in yeast TOR pathway, primary screen, cell-based, multiplex flow cytometry, S. cerevisiae (AID 1887;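 active = GFP signal above the screen-wide mean plus 3 SD, that is over about 124.5% of the solvent control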;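 also: AGP1-GFP fusion strain of S. cerevisiae within a five-strain barcoded multiplex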); settings: 3 h, at 10 µM, stronger effect = higher value
[6] = inhibitors of CD8+ T cell-vesicle binding, pilot screen, LFA-1/ICAM-1 modulator project, MLPCN validation set, flow cytometry (AID 2523;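 active = response below a set limit, under 55% cells CD8-positive and vesicle-bound, and CD8 cells' 90th-percentile brightness under 279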;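 as to vesicle binding response: mean PE anti-B7-1 fluorescence of CD8+ cells relative to row control; 100% = QL9-loaded vesicles with DMSO vehicle in the same plate row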); settings: 2C mouse CD8+ T cells, at 7 µM, stronger effect = lower value; double positive events: measured here: CD8+/vesicle+ event percentage
[7] = molecular target: Integrin beta-1 (Homo sapiens) + Integrin alpha-4 (Homo sapiens) (UniProt P13612+P05556); test: inhibition of HUTS-21 binding to VLA-4, pilot screen, VLA-4 allosteric modulator project, U937 cells, HUTS-21 mAb, flow cytometry, validation set (AID 2674;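 active = inhibition above 50%, about 3 SD of the validation set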;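 also: antibody binding induced by the VLA-4 ligand LDV present at three times its Kd; 0% = LDV ligand with antibody and no compound and 100% = antibody without LDV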); settings: HUTS-21 LIBS mAb binding, at 6.7 µM, stronger effect = higher value, binding induced by LDV ligand
Chain of Integrin beta-1 (Homo sapiens) + Integrin alpha-4 (Homo sapiens) (P05556 whole entry, looked up): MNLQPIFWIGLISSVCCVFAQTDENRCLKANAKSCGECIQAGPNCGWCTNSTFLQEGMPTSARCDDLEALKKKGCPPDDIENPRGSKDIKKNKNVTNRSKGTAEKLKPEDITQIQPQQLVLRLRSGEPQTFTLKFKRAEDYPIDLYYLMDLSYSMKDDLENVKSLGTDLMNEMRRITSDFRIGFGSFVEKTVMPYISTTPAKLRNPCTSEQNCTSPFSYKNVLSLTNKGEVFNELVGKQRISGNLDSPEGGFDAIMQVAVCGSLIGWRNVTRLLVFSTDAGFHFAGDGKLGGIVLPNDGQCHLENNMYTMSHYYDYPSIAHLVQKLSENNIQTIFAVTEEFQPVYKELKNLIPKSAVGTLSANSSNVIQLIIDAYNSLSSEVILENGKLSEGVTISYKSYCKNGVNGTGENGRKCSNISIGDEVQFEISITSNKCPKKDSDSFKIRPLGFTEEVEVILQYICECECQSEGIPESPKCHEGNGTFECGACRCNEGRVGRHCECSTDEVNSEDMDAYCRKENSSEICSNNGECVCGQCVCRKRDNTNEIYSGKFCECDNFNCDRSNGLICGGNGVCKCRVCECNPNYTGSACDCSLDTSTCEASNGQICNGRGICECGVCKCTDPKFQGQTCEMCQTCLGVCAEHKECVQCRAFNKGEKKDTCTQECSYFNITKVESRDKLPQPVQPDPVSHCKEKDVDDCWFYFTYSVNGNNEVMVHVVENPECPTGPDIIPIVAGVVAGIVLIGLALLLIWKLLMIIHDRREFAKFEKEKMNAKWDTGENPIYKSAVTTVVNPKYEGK
Chain of Integrin beta-1 (Homo sapiens) + Integrin alpha-4 (Homo sapiens) (P13612 whole entry, looked up): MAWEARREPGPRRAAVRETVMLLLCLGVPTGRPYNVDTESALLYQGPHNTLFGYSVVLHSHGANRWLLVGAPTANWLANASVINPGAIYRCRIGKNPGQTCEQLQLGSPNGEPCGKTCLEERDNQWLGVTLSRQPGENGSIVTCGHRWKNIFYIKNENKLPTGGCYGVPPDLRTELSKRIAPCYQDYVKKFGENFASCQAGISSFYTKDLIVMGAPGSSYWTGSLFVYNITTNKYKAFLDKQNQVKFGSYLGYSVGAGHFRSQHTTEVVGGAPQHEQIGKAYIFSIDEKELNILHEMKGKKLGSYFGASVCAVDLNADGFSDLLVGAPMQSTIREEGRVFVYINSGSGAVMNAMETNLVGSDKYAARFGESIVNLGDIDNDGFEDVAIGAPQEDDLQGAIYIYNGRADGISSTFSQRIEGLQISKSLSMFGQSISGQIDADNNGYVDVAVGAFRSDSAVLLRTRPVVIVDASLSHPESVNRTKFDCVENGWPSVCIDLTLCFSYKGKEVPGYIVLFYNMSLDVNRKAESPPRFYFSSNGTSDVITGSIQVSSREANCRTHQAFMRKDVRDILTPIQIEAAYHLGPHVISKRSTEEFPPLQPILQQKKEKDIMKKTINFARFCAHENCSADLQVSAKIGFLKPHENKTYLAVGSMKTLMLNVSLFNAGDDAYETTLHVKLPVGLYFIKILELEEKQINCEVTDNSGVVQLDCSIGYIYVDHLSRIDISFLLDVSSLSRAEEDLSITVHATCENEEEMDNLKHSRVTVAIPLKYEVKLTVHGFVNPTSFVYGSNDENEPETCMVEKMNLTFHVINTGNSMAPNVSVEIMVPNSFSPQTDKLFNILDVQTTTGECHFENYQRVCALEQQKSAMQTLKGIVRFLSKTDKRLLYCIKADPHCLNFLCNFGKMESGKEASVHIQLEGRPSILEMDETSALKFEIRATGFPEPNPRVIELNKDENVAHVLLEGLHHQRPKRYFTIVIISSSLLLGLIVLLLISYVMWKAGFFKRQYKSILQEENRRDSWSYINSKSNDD

[8] = superoxide lowering in aged yeast cells, pilot screen, validation compound set (AID 2706;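 active = superoxide response below 65% of plate, a cut near 3 SD across the whole screen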;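 also: yeast exposed to compound for one week at 30 degrees C before staining; 100% = mean of all compound wells on the same plate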); settings: S. cerevisiae aging, superoxide DHE fluorescence; at 10 µM; stronger effect = lower value
[9] = molecular target: Beta-adrenergic receptor kinase 1 (Homo sapiens) (UniProt P25098); test: GRK2 binders displacing RNA aptamer, biochemical, validation, human GRK2, bead flow cytometry (AID 488806;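 active = aptamer binding inhibition above 30%, about 3 SD of noise from non-fluorescent compounds; inactive = inhibition at or below 30%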); settings: bead-bound GRK2, FAM-aptamer displacement, at 10 µM, stronger effect = higher value
Chain of Beta-adrenergic receptor kinase 1 (Homo sapiens) (P25098 whole entry, looked up): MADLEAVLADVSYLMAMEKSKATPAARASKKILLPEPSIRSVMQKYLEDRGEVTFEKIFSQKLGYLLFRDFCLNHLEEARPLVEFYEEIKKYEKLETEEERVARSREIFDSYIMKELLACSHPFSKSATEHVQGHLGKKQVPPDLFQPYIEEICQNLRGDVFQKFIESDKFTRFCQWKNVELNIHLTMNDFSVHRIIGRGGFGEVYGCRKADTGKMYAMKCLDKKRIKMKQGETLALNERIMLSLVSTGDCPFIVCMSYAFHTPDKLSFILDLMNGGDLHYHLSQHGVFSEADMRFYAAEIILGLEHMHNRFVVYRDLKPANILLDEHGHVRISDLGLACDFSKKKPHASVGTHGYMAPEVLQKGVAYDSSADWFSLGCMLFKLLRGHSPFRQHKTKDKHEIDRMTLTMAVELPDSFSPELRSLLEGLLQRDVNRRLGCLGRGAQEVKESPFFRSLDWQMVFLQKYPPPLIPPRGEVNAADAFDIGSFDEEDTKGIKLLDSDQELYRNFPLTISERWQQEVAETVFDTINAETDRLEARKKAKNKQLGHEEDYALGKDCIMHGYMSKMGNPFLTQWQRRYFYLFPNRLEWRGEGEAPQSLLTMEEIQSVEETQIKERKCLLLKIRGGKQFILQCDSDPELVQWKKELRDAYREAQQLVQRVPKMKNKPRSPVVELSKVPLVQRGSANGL

[10] = molecular target: Beta-2 adrenergic receptor (Homo sapiens) (UniProt P07550); test: beta2AR agonists driving receptor internalization, pilot screen, cell-based, FAP fluorogen, flow cytometry, validation set (AID 504459;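 active = percent response above 42, roughly 3 SD of non-fluorescent test compounds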;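 also: agonist-driven loss of surface beta2AR via internalization measured by FAP dye flow cytometry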); settings: Am2.2-beta2AR cells, FAP surface receptor flow cytometry; at 10 µM; stronger effect = higher value
Chain of Beta-2 adrenergic receptor (Homo sapiens) (P07550 whole entry, looked up, the tested form may be a part): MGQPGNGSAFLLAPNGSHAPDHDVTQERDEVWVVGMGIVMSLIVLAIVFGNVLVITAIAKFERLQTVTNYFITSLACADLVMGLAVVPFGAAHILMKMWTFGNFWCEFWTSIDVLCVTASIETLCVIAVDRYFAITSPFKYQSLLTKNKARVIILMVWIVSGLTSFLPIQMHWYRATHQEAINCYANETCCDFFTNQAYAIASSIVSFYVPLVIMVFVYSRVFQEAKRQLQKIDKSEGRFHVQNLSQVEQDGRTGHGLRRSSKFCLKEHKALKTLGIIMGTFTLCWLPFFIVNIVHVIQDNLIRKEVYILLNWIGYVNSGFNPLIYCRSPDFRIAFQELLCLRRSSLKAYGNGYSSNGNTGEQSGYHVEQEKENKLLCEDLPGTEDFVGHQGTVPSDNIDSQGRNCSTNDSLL

[11] = molecular target: AP-2 complex subunit beta (Homo sapiens) (UniProt P63010); test: inhibitors of arrestin peptide binding to AP2, pilot screen, biochemical, validation set, GST-AP2 beads, flow cytometry (AID 504541); settings: FITC arrestin peptide, at 10 µM, stronger effect = higher value, AP2 beta2 appendage fragment, R879A mutant;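 also: AP2 carries R879A mutation and is captured from E. coli lysate; bead-bound FITC arrestin peptide fluorescence measuring arrestin peptide binding to AP2; 0% = DMSO wells and 100% = excess unlabeled arrestin peptide control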
Chain of AP-2 complex subunit beta (Homo sapiens) (P63010 whole entry, looked up, the tested form may be a part, one chain of several): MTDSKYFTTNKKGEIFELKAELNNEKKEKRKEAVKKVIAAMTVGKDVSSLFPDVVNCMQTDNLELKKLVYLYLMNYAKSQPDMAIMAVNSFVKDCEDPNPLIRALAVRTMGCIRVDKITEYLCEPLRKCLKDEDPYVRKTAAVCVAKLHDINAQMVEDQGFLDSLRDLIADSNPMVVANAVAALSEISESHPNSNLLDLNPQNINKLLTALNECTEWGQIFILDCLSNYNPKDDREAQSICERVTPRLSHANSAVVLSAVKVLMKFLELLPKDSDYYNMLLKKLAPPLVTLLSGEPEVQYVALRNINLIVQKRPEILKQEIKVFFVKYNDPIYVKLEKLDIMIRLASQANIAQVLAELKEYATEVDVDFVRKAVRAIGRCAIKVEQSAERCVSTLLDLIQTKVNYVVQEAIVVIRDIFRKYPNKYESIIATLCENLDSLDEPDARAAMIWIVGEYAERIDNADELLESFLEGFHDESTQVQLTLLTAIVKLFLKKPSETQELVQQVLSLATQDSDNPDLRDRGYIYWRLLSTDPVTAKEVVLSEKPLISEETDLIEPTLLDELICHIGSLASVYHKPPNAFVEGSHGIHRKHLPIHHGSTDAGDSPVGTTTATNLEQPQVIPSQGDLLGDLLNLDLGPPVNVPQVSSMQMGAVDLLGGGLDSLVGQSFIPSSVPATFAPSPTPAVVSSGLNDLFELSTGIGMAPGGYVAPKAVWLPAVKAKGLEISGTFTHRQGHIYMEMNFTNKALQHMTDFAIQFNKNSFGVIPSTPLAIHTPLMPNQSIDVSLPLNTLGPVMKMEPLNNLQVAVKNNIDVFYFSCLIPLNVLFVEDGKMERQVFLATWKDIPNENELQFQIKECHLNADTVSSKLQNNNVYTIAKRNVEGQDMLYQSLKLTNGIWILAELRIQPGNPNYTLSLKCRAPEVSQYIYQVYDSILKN

[12] = yeast V-ATPase proton transport modulators, S. cerevisiae, pHLuorin, HTS validation (AID 504600; in the data active = response above about 15%;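 also: plate controls were DMSO for no effect and reference compound for full effect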); settings: S. cerevisiae pHLuorin cytosolic pH, at 10 µM, stronger effect = higher value
[13] = test system: anti-desmoglein-3 scFv antibody binding to human DSG3; test: inhibitors of anti-DSG3 scFv binding to DSG3, pilot screen, biochemical, validation compound set, bead-based, flow cytometry (AID 588368;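 active = binding below the plate cutoff, the plate median minus 3 SD, with a reading above zero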;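 also: signal is the median channel fluorescence of bead-bound GFP antibody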); settings: Protein G beads, DSG3-Fc, scFv-GFP binding, at 10 µM, stronger effect = lower value
[14] = inhibitors of fungal efflux pumps CDR1, CDR2, MDR1, pilot screen, validation compound set, multiplex, phenotypic (AID 588506;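 active = efflux inhibition above 0.42, the validation set average plus 4 SD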;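 also: Nile Red retained in cells so higher fluorescence means more efflux inhibition; 0 = negative control wells and 1 = enniatin B 25 µM full block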); settings: S. cerevisiae pump-expressing triplex, Nile Red efflux flow cytometry; at 10 µM; stronger effect = higher value; the pumps come from Candida albicans
[15] = molecular target: ATP-binding cassette sub-family B member 6 (Homo sapiens) (UniProt Q9NP58); test: ABCB6 transporter inhibitors, pilot screen, K562-ABCB6 cells, flow cytometry, validation set (AID 588550;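 active = inhibition above the screen-wide mean plus 3 SD, about 51%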;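 also: 0% = DMSO wells and 100% = benzethonium chloride 70 µM positive control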); settings: K562-ABCB6 porphyrin accumulation, 1 h, at 10 µM, stronger effect = higher value
Chain of ATP-binding cassette sub-family B member 6 (Homo sapiens) (Q9NP58 whole entry, looked up): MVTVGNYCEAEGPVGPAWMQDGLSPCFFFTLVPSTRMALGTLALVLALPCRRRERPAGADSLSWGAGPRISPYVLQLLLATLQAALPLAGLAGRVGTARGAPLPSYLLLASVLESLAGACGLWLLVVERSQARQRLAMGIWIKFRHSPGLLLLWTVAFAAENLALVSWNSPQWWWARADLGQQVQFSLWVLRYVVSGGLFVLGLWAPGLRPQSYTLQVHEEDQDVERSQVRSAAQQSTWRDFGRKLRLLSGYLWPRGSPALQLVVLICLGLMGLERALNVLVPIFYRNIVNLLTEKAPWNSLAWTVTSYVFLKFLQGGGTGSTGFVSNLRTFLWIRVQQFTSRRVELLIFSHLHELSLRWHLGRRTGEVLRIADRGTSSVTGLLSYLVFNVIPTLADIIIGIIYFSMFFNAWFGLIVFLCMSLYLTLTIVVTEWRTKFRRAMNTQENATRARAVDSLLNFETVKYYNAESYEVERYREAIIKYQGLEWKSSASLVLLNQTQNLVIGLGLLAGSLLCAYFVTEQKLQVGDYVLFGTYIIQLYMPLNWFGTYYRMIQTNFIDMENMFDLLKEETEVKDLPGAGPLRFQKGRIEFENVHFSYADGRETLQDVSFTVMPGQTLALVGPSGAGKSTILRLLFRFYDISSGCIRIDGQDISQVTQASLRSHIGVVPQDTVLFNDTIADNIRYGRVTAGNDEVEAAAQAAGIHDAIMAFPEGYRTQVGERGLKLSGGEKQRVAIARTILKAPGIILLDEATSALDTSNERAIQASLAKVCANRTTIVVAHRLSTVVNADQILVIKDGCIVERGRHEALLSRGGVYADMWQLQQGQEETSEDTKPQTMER

[16] = promoters of myeloid differentiation in arrested cells, primary screen, cell-based, GFP/MAC1 double positive, flow cytometry, validation set (AID 588685;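 active = differentiation response of at least 50%, scaled between solvent and reference control, from cells with both markers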;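 also: compound exposure lasts four days before antibody staining and flow analysis; 0% = DMSO wells and 100% = 5 µM fulvestrant positive control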); settings: ER-HoxA9 marrow cells, stronger effect = higher value, normalized: vehicle 0, fulvestrant 100

| SMILES | percent of DMSO control GFP [1] | GFP response vs DMSO [2] | percent response of DMSO control [3] | GFP response vs DMSO [4] | GFP response, % of DMSO [5] | double positive events [6] [%] | vesicle binding response [6] | inhibition [7] | superoxide response (% of plate) [8] | aptamer binding inhibition [9] | response [10] | inhibition [11] | response [12] | binding (% of control) [13] | efflux inhibition (fraction of control) [14] | inhibition [15] | differentiation response [16] |
| --- | --- | --- | --- | --- | --- | --- | --- | --- | --- | --- | --- | --- | --- | --- | --- | --- | --- |
| O=C(Cc1ccccc1)NCC(=O)OCC(=O)c1ccccc1Cl | 98.3% (inactive) | 112% (inactive) | 107% (inactive) | 74.3% (inactive) | 93.3% (inactive) | 76.4 | 296% (inactive) | -2.27% (inactive) | 92.9% (inactive) | 4% (inactive) | -1.13% (inactive) | -4.1% (inactive) | 3.49% (inactive) | 106% (inactive) | -0.42 (inactive) | 17% (inactive) | -0.82% (inactive) |
| CC1(C)Cc2ccccc2-c2n[nH]c(=S)n21 | 99.1% (inactive) | 102% (inactive) | 101% (inactive) | 102% (inactive) | 104% (inactive) | 61.1 | 203% (inactive) | 9.63% (inactive) | 92.5% (inactive) | 2% (inactive) | -1.77% (inactive) | 56.7% (active) | -1.77% (inactive) | 97.2% (inactive) | 0.19 (inactive) | 11% (inactive) | -14.8% (inactive) |
| CCc1cc(/C(Cc2ccccn2)=N\O)c(O)cc1O | 99.1% (inactive) | 102% (inactive) | 107% (inactive) | 83.7% (inactive) | 91.4% (inactive) | 52.1 | 51.2% (active) | -14.1% (inactive) | 104% (inactive) | 3% (inactive) | 10.8% (inactive) | 15.4% (inactive) | 2.25% (inactive) | 101% (inactive) | -0.17 (inactive) | 1% (inactive) | -5.6% (inactive) |
| O=C(c1cccnc1)N1N=C(C2CC2)CC1(O)C(F)(F)F (stereo not drawn) | 99.1% (inactive) | 104% (inactive) | 93.9% (inactive) | 115% (inactive) | 104% (inactive) | 60.4 | 353% (inactive) | -7.25% (inactive) | 106% (inactive) | 2% (inactive) | -5.28% (inactive) | 2.62% (inactive) | -0.29% (inactive) | 101% (inactive) | -0.1 (inactive) | 10% (inactive) | -28% (inactive) |
| NS(=O)(=O)c1ccc(CNC(=O)c2cc(-c3ccccc3)nc3ccccc23)cc1 | 98.8% (inactive) | 109% (inactive) | 104% (inactive) | 95.3% (inactive) | 97.5% (inactive) | 59.3 | 220% (inactive) | -7.72% (inactive) | 104% (inactive) | 2% (inactive) | -8.54% (inactive) | 16% (inactive) | -3.46% (inactive) | 98% (inactive) | -0.1 (inactive) | 1% (inactive) | 5.13% (inactive) |
| Cc1cccc(CN2CCN(C(c3ccccc3)c3ccc(Cl)cc3)CC2)c1 (stereo not drawn) | 97.7% (inactive) | 104% (inactive) | 98.2% (inactive) | 99.4% (inactive) | 96.9% (inactive) | 62.4 | 227% (inactive) | -6.04% (inactive) | 99.2% (inactive) | 2% (inactive) | 8.57% (inactive) | 35.5% (inactive) | 0.49% (inactive) | 105% (inactive) | 0.46 (active) | -1% (inactive) | 26.3% (inactive) |
| C[C@@H]1C[C@H]2[C@@H]3C[C@H](F)C4=CC(=O)C=C[C@]4(C)[C@@]3(F)[C@@H](O)C[C@]2(C)[C@@]1(O)C(=O)COC(=O)C(C)(C)C | 101% (inactive) | 105% (inactive) | 99.3% (inactive) | 98.7% (inactive) | 99.2% (inactive) | 58.5 | 142% (inactive) | 6.85% (inactive) | 104% (inactive) | 3% (inactive) | -5.56% (inactive) | 19.2% (inactive) | 0.5% (inactive) | 100% (inactive) | 0.14 (inactive) | 4% (inactive) | -4.16% (inactive) |
| O=C(CCc1c[nH]c2ccccc12)NCc1ccco1 | 102% (inactive) | 106% (inactive) | 93.8% (inactive) | 109% (inactive) | 106% (inactive) | 63 | 201% (inactive) | 3.99% (inactive) | 98.4% (inactive) | -3% (inactive) | -21.7% (inactive) | 33.1% (inactive) | 1.49% (inactive) | 103% (inactive) | 0.04 (inactive) | 5% (inactive) | 0.92% (inactive) |
| CCC(CO)NCCNC(CC)CO (stereo not drawn) | 95.5% (inactive) | 139% (inactive) | 101% (inactive) | 87.5% (inactive) | 97.7% (inactive) | 66.7 | 133% (inactive) | 4.52% (inactive) | 91.3% (inactive) | -1% (inactive) | 3.66% (inactive) | 33.3% (inactive) | -3.71% (inactive) | 103% (inactive) | -0.28 (inactive) | 114% (active) | -1.64% (inactive) |
